Assay outcomes from PubChem BioAssay.
Most compounds without a hit are left out; they make up all but 22% or so of the library.
E-sel TNF inh: blocks E-selectin expression induced by TNF alpha; HUVEC TNFa-induced E-selectin immunofluorescence, high content; inhibition, % at 2 µM; 120,000 tested, 0.71% active;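 active = inhibition above the batch mean plus 3 SD, and confirmed as a hit on visual image review, cut at about 43% in these data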;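 note: 0% = TNF-stimulated DMSO wells and 100% = unstimulated control wells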
CYP2C19 activ: increases human CYP2C19 enzyme activity. P33261. recombinant CYP2C19, luciferin-H EGE luminescence; stronger effect = higher value; 0 = fully inhibited enzyme, 1 = untreated enzyme. activation factor at 5 µM. 96,000 tested, under 10 active. AID 1025;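 active = activation factor of at least 2 at 5 µM in the primary screen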;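 note: 0 = wells with 2.5 mM tranylcypromine and 1 = vehicle-only wells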
Target sequence (P33261 whole entry, looked up): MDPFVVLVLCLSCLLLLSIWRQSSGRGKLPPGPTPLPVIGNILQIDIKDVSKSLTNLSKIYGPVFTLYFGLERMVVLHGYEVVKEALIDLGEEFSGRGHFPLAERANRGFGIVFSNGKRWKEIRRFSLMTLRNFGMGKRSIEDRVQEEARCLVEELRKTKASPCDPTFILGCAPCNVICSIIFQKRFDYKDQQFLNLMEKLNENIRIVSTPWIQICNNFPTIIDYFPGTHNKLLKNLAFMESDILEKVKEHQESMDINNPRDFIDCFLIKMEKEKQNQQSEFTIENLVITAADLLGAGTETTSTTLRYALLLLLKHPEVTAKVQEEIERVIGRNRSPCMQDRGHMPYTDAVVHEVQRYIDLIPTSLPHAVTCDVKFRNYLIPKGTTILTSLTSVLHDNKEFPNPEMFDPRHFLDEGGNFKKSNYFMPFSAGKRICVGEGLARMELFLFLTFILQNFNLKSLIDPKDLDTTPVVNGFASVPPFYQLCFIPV
CYP2C9 inhib: human CYP2C9 inhibition | P11712 | CYP2C9 Supersomes, luciferin-H conversion, luminescence | inhibition, % at 5 µM | 96,000 tested, 20% active | AID 777;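 active = blocking of liver enzyme CYP2C9 beyond about 50% at 5 µM, limit read from the data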
CYP2C19 inh: inhibitors of human CYP2C19; CYP2C19 Supersomes, luciferin-H EGE luminescence, 30 min; 96,000 tested, 21% active; AID 778; P33261; inhibition, % at 5 µM;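 active = CYP2C19 inhibition above a set limit at 5 µM in the primary screen, cut at about 50% in these data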;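 note: plate controls were negative control wells for no effect and 2.5 mM tranylcypromine positive control for full effect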
CYP2C9 act: CYP2C9 (human) activation; P11712; recombinant CYP2C9, luciferin-H conversion, luminescence; stronger effect = higher value; factor 1 = untreated enzyme, 0 = blocked; activation factor at 5 µM; 96,000 tested, 1.4% active;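 active = activation factor of 2 or more for CYP2C9 at a 5 µM dose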;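 note: 0 = sulfaphenazole-blocked wells and 1 = vehicle-only wells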
F-actin modifier: cytoskeleton assembly modification; HUVEC TNFa F-actin phalloidin imaging, high content; inhibition, % at 2 µM; 91,000 tested, 0.18% active;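 active = inhibition above the batch mean plus 3 SD and confirmed as a hit by visual image inspection, cut at about 30% in these data, passing the limit was not always enough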
Active calls of the source: *; x = not tested or not shown.

SMILES	E-sel TNF inh	CYP2C19 activ	CYP2C9 inhib	CYP2C19 inh	CYP2C9 act	F-actin modifier
O=C(CCC(=O)OCC(=O)c1ccccc1)Nc1cccc2cccnc12	16	1	-7	0	1.1	35
Cc1cc(C(=O)NCCCN2CCCC2=O)cs1	-38	0.9	-6	7	1.1	18
C=CCSc1nnc(CSc2nc3sc4c(c3c(=O)[nH]2)CCCC4)n1-c1ccccc1	x	0.6	67*	37	0.3	x
COc1cccc(-c2nn(-c3ccccc3)cc2C(=O)Nc2nccs2)c1	14	0.8	46	18	0.5	-1
O=C(Nc1ccc2c(c1)OCO2)C(c1ccccc1)N1CCC2(CC1)OCCO2 (stereo not drawn)	4	0.1	79*	90*	0.2	-8
CCOc1ccc(-n2c(SCC(=O)Nc3ccc(OC)cc3)nc3c(c2=O)SCC3)cc1	-13	0.7	42	35	0.6	7
CCC1Oc2ccccc2N(CC(=O)Nc2ccccc2OC)C1=O (stereo not drawn)	x	0.2	63*	78*	0.4	-30
Cc1cc(=O)n2[nH]c(N3C(=O)CCC3=O)nc2n1	x	1.1	-13	-14	1.1	27
CCOC(=O)c1c(NC(=O)c2ccn(CC)n2)sc2c1CCCC2	10	0.5	68*	55*	0.3	22
c1ccc(CCNc2ncnc3c2nnn3Cc2ccccc2)cc1	-12	1	6	-3	0.9	21
COc1ccc(CC(=O)NCc2nnc(SCC(=O)N3CCN(c4ccccc4)CC3)n2C)cc1	x	x	x	x	x	18
CC(C)C(=O)Nc1cccc(S(=O)(=O)c2cccc(NC(=O)C(C)C)c2)c1	11	x	x	x	x	8
O=C(Cc1cn(Cc2cccc(Cl)c2)c2ccccc12)N1CCCCCC1	8	x	x	x	x	x
O=C(Nc1ccccc1C(=O)O)c1cccc(NC(=O)c2ccc(Br)o2)c1	-29	1	91*	2	0.1	-5
CCOC(=O)C1CCN(S(=O)(=O)c2cc(Br)cc3c2N(C(=O)C2CC2)CC3)CC1	30	0.4	35	60*	0.6	x
Cc1ccc(S(=O)(=O)N2c3ccccc3-c3c(ssc3=S)C2(C)C)cc1	-33	x	x	x	x	x
O=C(CCCc1ccccc1)NCc1cn2ccsc2n1	6	0.7	6	31	0.9	-7
COC(=O)C1=C(C)N(CC(C)C)C(=O)/C1=C\c1cccs1	-3	0.7	28	31	0.7	11
O=C(Cc1c[nH]c2ccccc12)NCc1ccc(Cl)cc1	5	x	x	x	x	x
CSc1nc2nccc(-c3ccc(Oc4ccccc4)cc3)n2n1	1	0.5	56*	51*	0.4	27
CC(C)NC(=O)NC(=O)COc1ccc(Br)cc1Br	16	x	x	x	x	x
O=C(CN1C(=O)c2ccccc2C1=O)NCCc1c[nH]c2ccccc12	-33	x	x	x	x	x
O=C(Cc1cccs1)N1CCC(c2nc3c(nnn3Cc3ccccc3)c(=O)[nH]2)CC1	x	0.5	97*	48	0	5
COc1ccc(OC)c(NC(=O)c2ccc(NC(C)=O)cc2)c1	x	1	-162	-1	2.6*	6
COc1ccc(Nc2nc(Nc3ccc(OC)cc3)nc(SC3=NCCS3)n2)cc1	0	0.4	64*	59*	0.4	46
SMILES	E-sel TNF inh	CYP2C19 activ	CYP2C9 inhib	CYP2C19 inh	CYP2C9 act	F-actin modifier
COC(=O)CC(NS(=O)(=O)c1cccs1)c1cccc2ccccc12 (stereo not drawn)	27	0	-2	100*	1	-3
S=C(Nc1cccc2ccccc12)N1CCN(c2ncccn2)CC1	-34	0.4	25	58*	0.7	-14
COc1cc(C(=O)Nc2cccc3ncccc23)cc(OC)c1OC	x	0.8	-8	18	1.1	x
Cc1ccccc1-c1nnc(SCc2ccccc2F)o1	x	0.9	14	8	0.9	-18
c1ccc(C(Cc2nc(-c3ccccn3)no2)c2ccccc2)cc1	-12	0.7	54*	29	0.5	2
O=C1CC(NCc2ccc3c(c2)OCO3)C(=O)N1CCc1ccccc1 (stereo not drawn)	x	0.3	47	75*	0.5	x
Cc1cc(C)n2cc(CSc3nnnn3-c3ccccc3)nc2n1	-4	1	-20	4	1.2	6
Nc1ccc2c(c1)C(=O)N(CCCCCC(=O)O)C2	-5	x	x	x	x	-7
Cc1ccc(-n2c(SCC(=O)N3CCOCC3)nnc2-c2ccncc2)cc1	-19	0.3	12	72*	0.9	5
O=C(CCn1cnc2ccccc2c1=O)Nc1ccc2c(c1)OCCO2	-31	0.5	53*	53*	0.5	0
O=C(/C=C/c1ccc2c(c1)OCO2)NCCSCc1ccc(Cl)cc1Cl	7	0.8	73*	21	0.3	20
COc1ccc(/C=N/Nc2nncc3ccccc23)c(OC)c1	-24	x	x	x	x	x
CC(C)(C)NC(=O)NC(=O)COC(=O)CNS(=O)(=O)c1ccc(Br)cc1Cl	-8	x	x	x	x	x
CCCC1C(C#N)=C(N)Oc2cc(C)n(C)c(=O)c21 (stereo not drawn)	x	1	-13	-4	1.1	-23
COc1ccccc1OCc1nc(-c2ccc([N+](=O)[O-])cc2)no1	31	x	x	x	x	x
O=C(NCCCn1ccnc1)C1CC(c2cccc(Br)c2)=NO1 (stereo not drawn)	16	0	85*	100*	0.2	3
CC(=O)N1CCC(N(CCN2CCOCC2)C(=S)Nc2cccc(C)c2)CC1	31	x	x	x	x	x
O=C(CCc1nc2cccnc2n1Cc1ccccc1)NCCc1ccc(Cl)cc1	-2	0.3	69*	71*	0.3	-6
CC1CCCCC1NC(=O)c1cc2ccccc2o1 (stereo not drawn)	13	x	x	x	x	x
CCCN(CC(=O)c1cc(C)n(C)c1C)S(=O)(=O)c1cccc(C(F)(F)F)c1	x	0.2	24	76*	0.8	0
C/C(N)=C(/C#N)C(=O)CSc1n[nH]c(-c2ccccc2Br)n1	x	0	19	97*	0.8	-20
CN(CC(=O)Nc1ccncc1)S(=O)(=O)c1ccc(Cl)cc1	-18	0	80*	100*	0.2	x
NC(=O)CSc1nc2ccccc2c(=O)n1Cc1ccco1	-23	x	x	x	x	5
Nc1c(-c2ccccc2)c(CN2CCOCC2)nn1-c1ccc(F)cc1	46	x	x	x	x	x
O=C(O)CCC(=O)N1CC=C(c2ccccc2)CC1	-29	0.9	27	12	0.7	-8
Cc1cc(C)cc(-n2c(C)cc(/C=N/NC(=O)c3cccc([N+](=O)[O-])c3C)c2C)c1	26	0.8	53*	22	0.5	0
COc1ccc(C(=O)/C=C(\N)C(F)(F)F)c(O)c1	-22	0.4	16	60*	0.8	x
